From PubChem BioAssay AID743286 (National Center for Advancing Translational Sciences (NCATS), 2014)
Out of some 1,100 compounds screened, about 340 (31%) were called active. About 40% were inconclusive and are not listed. The call rests on the fitted dose curve; in most records, active means well fitted inhibition curve with a large enough effect; inconclusive means small, poorly fitted or top-dose-only effect; inactive means flat fitted curve, though single readings scatter. These entries were drawn from the full list.

Molecular target: Phosphatidylinositol 5-phosphate 4-kinase type-2 alpha (Homo sapiens) (UniProt P48426)
Test: qHTS for Inhibitors of PI5P4K: Confirmation in Primary Assay; further: nearly all actives have a fitted effect of over 65% in size
Settings: PI5P4Kalpha enzyme, ADP-Glo luminescence, 60 min; series mostly up to 76.9 µM
Procedure, shortened: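 PI5P4Kα with PI5P substrate in 0.038 M HEPES pH 7.4, 0.28 mM EGTA, 0.1% CHAPS, 5% DMSO; reaction started with 5 µM ATP (final), 60 min at room temperature. ADP formed read by ADP-Glo luminescence end-point.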
Potency means the concentration at half of the fitted maximal effect.

Phosphatidylinositol 5-phosphate 4-kinase type-2 alpha (Homo sapiens), sequence (P48426 whole entry, looked up): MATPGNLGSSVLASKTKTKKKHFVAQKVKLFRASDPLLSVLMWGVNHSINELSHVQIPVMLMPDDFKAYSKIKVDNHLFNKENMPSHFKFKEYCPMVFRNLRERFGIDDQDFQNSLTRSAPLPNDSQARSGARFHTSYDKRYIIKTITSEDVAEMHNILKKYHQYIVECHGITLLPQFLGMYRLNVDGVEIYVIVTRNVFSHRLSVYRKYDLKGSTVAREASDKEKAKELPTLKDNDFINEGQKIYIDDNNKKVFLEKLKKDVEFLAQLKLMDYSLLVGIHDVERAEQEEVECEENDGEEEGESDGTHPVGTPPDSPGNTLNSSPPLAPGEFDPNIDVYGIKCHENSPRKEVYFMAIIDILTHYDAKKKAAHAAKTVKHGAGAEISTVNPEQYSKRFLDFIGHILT

Potency, inactive:
CC(C)(NC(=O)c1ccccc1)c1nc2ccccc2s1
COc1ccc(-c2nnn(CC(=O)N(CC(=O)NC3CCCC3)c3ccccc3)n2)cc1OC
C[C@H](CO)N1C[C@H](C)[C@@H](CN(C)S(=O)(=O)c2ccc3c(c2)OCCCO3)OCc2cnnn2CCCC1=O
O=C1NN=C2CCCCCC12 (configuration not stated)
COc1ccccc1Cc1c(-c2ccco2)nc2c(C)cc(Br)cn12
CCn1cc(C(=O)N2CCN(c3cccc(C)c3C)CC2)c(=O)c2ccc(C)nc21
O=C(NCc1ccc(F)cc1)C1CCN(c2cnccn2)CC1
COc1ccc2c(c1)C=C(CN1CCN(Cc3ccccc3C)C(CCO)C1)CO2 (configuration not stated)
COc1ccc(C(C(=O)NC2CCCC2)N(C(=O)c2snc(C(N)=O)c2N)c2cccc(O)c2)cc1 (configuration not stated)
O=S(=O)(c1ccccc1)c1nc(-c2ccco2)oc1N1CCCCCC1
Cc1cc(C(=O)Nc2cccc3c2O[C@@H](CN(C)S(C)(=O)=O)[C@H](C)CN([C@@H](C)CO)C3=O)n(C)n1
CN(Cc1cn(-c2ccccc2)nc1-c1cc2ccccc2o1)C(=O)CCC(=O)O
O=S(=O)(NCCC1=CCCCC1)c1cccc(S(=O)(=O)N2CCOCC2)c1
O=C(NCC1CCCCC1)c1cccc([N+](=O)[O-])c1
O=C(Nc1cccc(Cl)c1)N1CCCC1
O=c1oc2cc(O)ccc2cc1-c1ccc(F)cc1
Cc1ccc(CNC(=O)CSc2ncccn2)cc1
CC(C)OC(=O)c1c(NS(=O)(=O)c2ccccc2)sc2c1CCCC2
N=c1oc2ccc3ccccc3c2cc1C(N)=S
CCOC(=O)C1(C)CCCN(C(=O)c2ccccc2C(F)(F)F)C1 (configuration not stated)
COc1ccc(CCCc2nnc(SCc3nc4ccccc4c(=O)[nH]3)n2C)cc1
COc1ccc(NC(=O)CSc2nnc(-c3ccco3)c(-c3ccco3)n2)cc1OC
COc1ccc(C2=NCCn3nc4cc(OC)ccc4c32)cc1
O=C(NCCCCc1ccccc1)c1cccc(NC(=O)C2CC2)c1
CCOc1ccc(NC(=O)N2CCC(n3nnc4ccccc43)CC2)cc1
O=C(NC1CC1)C1=C[C@@H](c2c[nH]c3ccccc23)C[C@@H](OCc2ccc(CO)cc2)O1
OC(c1ccc(Cl)c(F)c1)c1ncc(-c2ccc(Oc3ccccc3)cc2)[nH]1 (configuration not stated)
O=C(Nc1nnc(COc2ccc(Cl)cc2)s1)c1cccs1
COc1ccccc1N(CC(=O)N1CCC(C(N)=O)CC1)S(=O)(=O)c1ccccc1
Cn1c(=O)oc2cc(S(=O)(=O)Nc3ccccc3)ccc21
COCCNC(=O)C(c1ccc(Cl)cc1)N(Cc1ccco1)C(=O)CCC(=O)Nc1ccccn1 (configuration not stated)
COc1ccc(C(=O)N2CCC(C(=O)Nc3ccc(C)cc3)CC2)cc1
O=C1COc2ccc(S(=O)(=O)NCCc3ccccc3)cc2N1
COc1cc(CNc2ccc(N3CCCC3)cc2)cc(Cl)c1OC
COc1ccc(C(=O)N2CCC2(C)C(=O)O)cc1F (configuration not stated)
COc1ccc(S(=O)(=O)Nc2ccc3c(c2)CCC3)cc1
CCOC(=O)C1CCCN(C(=O)c2ccc(F)c(C)c2)CC1 (configuration not stated)

Potency, active:
Cc1cc(C)c2nc(-c3ccccn3)cc(C(=O)Nc3ccc(S(=O)(=O)Nc4onc(C)c4C)cc3)c2c1 8.91 µM
O=C(Nc1ccc(S(=O)(=O)Nc2nccs2)cc1)c1nn(-c2ccc(F)cc2)ccc1=O 15.8 µM
Nc1c(C(=O)O)cnc2c(-c3ccc(Cl)cc3)cnn12 6.31 µM
O=C(COC(=O)c1ccc(NS(=O)(=O)c2cccs2)cc1O)Nc1nc2ccccc2s1 20 µM
O=C(c1ccccc1)c1ccc2nc(-c3ccco3)c(-c3ccco3)nc2c1 4.47 µM
CCc1ccc(C2CC(=O)N3CN(c4ccccc4)CSC3=C2C#N)cc1 (configuration not stated) 28.2 µM
Cc1cccc(NC(c2ccc(O)cc2)c2ccc3ccc(C)nc3c2O)n1 (configuration not stated) 22.4 µM
COc1ccc(NC(=O)CN(C)C(=O)c2cc(-c3ccco3)nc3ccccc23)cc1 5.01 µM
O=C(O)C1Nc2c(Cl)cc(Cl)c(Cl)c2C2C=CCC12 (configuration not stated) 8.91 µM
Cc1c(C(=O)O)sc2ncnc(N3CCCCC3C)c12 (configuration not stated) 10 µM
Cc1csc(NC(=O)CSc2sc3c(O)cc(=O)[nH]c3c2C#N)n1 14.1 µM
O=C(Oc1ccc2c(c1)OCO2)c1cc2c(s1)CCC2 2.24 µM
Cc1ccc(NC(=O)CN(C)C(=O)c2cc(-c3ccco3)nc3ccccc23)cc1 8.91 µM
CCS(=O)(=O)Nc1ccc(-c2nc3cccnc3s2)cc1 22.4 µM
Cc1ccc(-c2csc(NC(=O)c3ccno3)n2)cc1 28.2 µM
Cc1cc(NC(=O)CSc2sc3c(O)cc(=O)[nH]c3c2C#N)ccc1Br 8.91 µM
Cc1ccc(Nc2nc(NCc3ccco3)c3ccccc3n2)cc1 35.5 µM
CN1CCN(C(c2ccc(Br)cc2)c2cc(Cl)c3cccnc3c2O)CC1 (configuration not stated) 15.8 µM
O=c1cc(-c2ccccc2)[nH]n1-c1nc2ccccc2[nH]1 15.8 µM
CCCN(C(=O)c1cccc(-n2cccc2)c1)c1c(N)n(Cc2ccccc2)c(=O)[nH]c1=O 7.08 µM
NS(=O)(=O)c1ccc(CCNC(=O)c2ccc3nccnc3c2)cc1 14.1 µM
Cc1nc(N)sc1-c1csc(Nc2cccc(C(=O)O)c2)n1 15.8 µM
CCN(CC(=O)Nc1ccc(NC(C)=O)cc1)Cc1c(O)ccc2cc(Br)ccc12 15.8 µM
CC1CCCCC1NC(=O)COC(=O)c1c2c(nc3ccccc13)/C(=C\c1ccco1)CC2 (configuration not stated) 1.26 µM
O=S(=O)(Nc1ccc(-c2nc3cccnc3s2)cc1)c1ccc(Cl)s1 14.1 µM
Cc1ccc(C(c2cc(Cl)c3cccnc3c2O)N2CCN(C)CC2)cc1 (configuration not stated) 15.8 µM
CCOC(=O)Nc1ccc(NCc2ccc(F)cc2)nc1N 31.6 µM
O=S(=O)(Nc1nc(-c2ccccc2)cs1)c1cc(Cl)ccc1Cl 28.2 µM
CCOc1ccc(C(Nc2cccnc2)c2cc(Cl)c3cccnc3c2O)cc1 (configuration not stated) 6.31 µM
NC(=O)c1ccc(-n2c(CCC(=O)O)ccc2-c2cccs2)cc1 3.98 µM
